Reference: PubChem BioAssay (NCATS)
Results filed as inconclusive are left out. The source made the active and inactive calls. Calls come from the whole dose curve; as a rule, active = well fitted inhibition curve with a large enough effect; inconclusive = small, poorly fitted or top-dose-only effect; inactive = flat fitted curve, though single readings scatter.

Legend:
Test in all cases: qHTS profiling for inhibitors of Plasmodium falciparum proliferation (AID 504749); note: nearly all actives have a fitted effect of over 60% in size
Settings in all cases: P. falciparum in erythrocytes, SYBR Green DNA, 72 h; series mostly up to 28.7 µM
FAB9 = system: FAB9
In short: (§1)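 Fluorescence of SYBR Green-bound parasite DNA, read at 485/535 nm, served as the growth measure. Infected erythrocytes were cultured with compound 72 h; artemisinin (0.29 uM) and DMSO wells defined the normalization range.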

GB4 = system: GB4
In short: as §1

HB3 = system: HB3
In short: as §1

ICS = system: ICS
In short: as §1

JCK = system: JCK
In short: as §1

N140 = system: N140
In short: as §1

P94_40 = system: P94_40
In short: as §1

PC15 = system: PC15
In short: as §1

PC26 = system: PC26
In short: as §1

PC49 = system: PC49
In short: as §1

TAB109 = system: TAB109
In short: as §1

TAB165 = system: TAB165
In short: as §1

PAD = system: PAD
In short: as §1

SC27B = system: SC27B
In short: as §1

TAB113 = system: TAB113
In short: as §1

W2 = system: W2
In short: as §1

ECU = system: ECU
In short: as §1

P93_24 = system: P93_24
In short: as §1

Measured: Potency
Potency is the fitted concentration of half-maximal effect.

CC(C)CCCCCCc1ccc(O)cc1
inactive: FAB9 | GB4 | HB3 | JCK | N140 | PC15 | PC26 | PC49 | TAB109
active: ICS 12.6 µM | P94_40 12.6 µM

O=C(c1cc2ccccc2o1)N1CCN(Cc2ccccc2)CC1
active: TAB109 8.91 µM | TAB165 11.2 µM
inactive: FAB9 | HB3 | ICS | JCK | P94_40 | PC15 | PC49

O=C(O[C@H]1CN2CCC1CC2)N1CCc2ccccc2[C@@H]1c1ccccc1
inactive: FAB9 | HB3 | JCK | N140 | P94_40 | PAD | PC49 | SC27B | TAB109 | TAB113
active: W2 1.69 µM

CCN(CC)CCCC(C)Nc1cc(/C=C/c2ccccc2Cl)nc2cc(Cl)ccc12 (stereo not given)
active: ECU 2.51 µM | GB4 4.78 µM | HB3 2 µM | ICS 0.398 µM | JCK 11.2 µM | N140 3.16 µM | P93_24 2 µM | P94_40 1.78 µM | PAD 1 µM | PC15 2 µM | PC26 5.36 µM | PC49 8.91 µM | SC27B 2.82 µM | TAB109 2.51 µM | TAB113 1.78 µM | TAB165 2.24 µM | W2 0.601 µM

C(=C\c1ccncc1)/c1ccccc1
inactive: FAB9 | GB4 | JCK | N140 | P94_40 | PAD | PC15 | PC26 | PC49 | SC27B | TAB109 | TAB113 | TAB165 | W2

CN(C)CCC=C1c2ccccc2C(C)(C)c2ccccc21
inactive: FAB9 | HB3 | JCK | PC49 | SC27B
active: GB4 13.5 µM | ICS 7.94 µM | W2 3.38 µM

CC(=O)Nc1c(I)c(C(=O)O)c(I)c(N(C)C(C)=O)c1I
inactive: FAB9 | GB4 | HB3 | ICS | JCK | N140 | P93_24 | P94_40 | PAD | PC15 | PC26 | PC49 | TAB109 | TAB113 | TAB165 | W2

CC(C)=CCC/C(C)=C/C=C/C(C)=C/C=C/C(C)=C/C=C/C=C(C)/C=C/C=C(C)/C=C/C=C(\C)CCC=C(C)C
active: ICS 11.2 µM
inactive: FAB9 | GB4 | JCK | N140 | PC26 | TAB109 | TAB113

Cn1c(O)c(N=NC(N)=S)c2ccccc21
inactive: FAB9 | JCK | PC15 | PC26 | PC49
active: ICS 11.2 µM

Oc1cccc(O)c1O
active: ICS 3.98 µM
inactive: FAB9 | JCK | N140 | PC49 | SC27B | TAB109 | TAB113

CCCCCCCCCCCCCCCCOCCOCCOCCOCCOCCOCCOCCOCCOCCOCCOCCOCCOCCOCCOCCOCCOCCOCCOCCOCCO
active: ECU 1.26 µM | HB3 7.08 µM | ICS 4.47 µM | N140 10 µM | P93_24 11.2 µM | PC15 11.2 µM | PC49 12.6 µM | TAB109 12.6 µM | TAB165 14.1 µM | W2 6.75 µM

CC(CN(C)C)CN1c2ccccc2Sc2ccc(C(F)(F)F)cc21 (stereo not given)
inactive: FAB9
active: ICS 10 µM | N140 11.2 µM | P93_24 10 µM | P94_40 5.01 µM | TAB165 12.6 µM | W2 0.426 µM

CCC(=O)c1ccc2c(c1)N(CCCN1CCN(CCO)CC1)c1ccccc1S2
inactive: JCK
active: ECU 8.91 µM | GB4 9.53 µM | HB3 7.94 µM | ICS 5.01 µM | N140 8.91 µM | P93_24 8.91 µM | P94_40 10 µM | PAD 8.91 µM | PC15 7.08 µM | PC26 7.57 µM | PC49 10 µM | TAB165 10 µM | W2 5.36 µM

N[C@@H](Cc1cc(I)c(Oc2ccc(O)c(I)c2)c(I)c1)C(=O)O
inactive: FAB9 | HB3 | JCK | PC49
active: ICS 11.2 µM | W2 9.53 µM

CCCC(CCC)C(=O)OC1C[C@H]2CC[C@@H](C1)[N+]2(C)C (stereo not given in full)
active: ECU 7.94 µM | ICS 12.6 µM | SC27B 12.6 µM
inactive: FAB9 | JCK | PC49

NC(N)=NCC1COc2ccccc2O1 (stereo not given)
inactive: ECU | FAB9 | JCK | N140 | P94_40 | PAD | PC15 | PC26 | PC49 | SC27B | TAB109 | TAB113 | TAB165

CO/N=C(/C(=O)N[C@@H]1C(=O)N2C(C(=O)O)=C(COC(N)=O)CS[C@H]12)c1ccco1
active: ICS 8.91 µM
inactive: ECU | FAB9 | JCK | N140 | P94_40 | PAD | PC15 | PC26 | PC49 | SC27B | TAB109 | TAB113 | TAB165

CCOC(=O)C1=C(COCCN)NC(C)=C(C(=O)OC)C1c1ccccc1Cl (stereo not given)
inactive: FAB9 | HB3 | JCK | PAD | PC15 | PC26 | PC49 | SC27B | TAB109 | TAB113

CCN(CC)CCC(=O)N1c2ccccc2Sc2ccc(Cl)cc21
inactive: JCK | N140
active: P93_24 3.98 µM | P94_40 5.01 µM | PC49 11.2 µM | W2 3.38 µM

CN(C)C(=O)CCSC(SCCC(=O)O)c1cccc(/C=C/c2ccc3ccc(Cl)cc3n2)c1 (stereo not given)
inactive: FAB9 | JCK | PC15 | PC49
active: ICS 11.2 µM | PAD 11.2 µM | W2 7.57 µM

NC(=S)N=Nc1ccc(NN=C(N)N)cc1
active: FAB9 11.2 µM | GB4 6.75 µM | HB3 5.62 µM | ICS 5.01 µM | JCK 8.91 µM | N140 7.94 µM | P93_24 5.01 µM | P94_40 7.94 µM | PAD 11.2 µM | PC15 8.91 µM | SC27B 11.2 µM | TAB109 11.2 µM | TAB165 7.94 µM | W2 1.69 µM
